Experiment [1] is described as follows: BSK_3C_SRB: Viability Assessment in the BioMAP Diversity Plus: 3C Assay (AID 2283023).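 Also: fitted both ways against DMSO so a hit may be signal rise or drop.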 To be noted: primary human endothelial cells (HUVEC). The method in brief: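 Human umbilical vein endothelial cells in the 3C system, treated 24 h. Total protein measured by 0.1% sulforhodamine B staining after 10% TCA fixation, read at 560 nm; bidirectional fit versus DMSO.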

Read-out in experiment [2]: Matrix Metallopeptidase 1 (MMP1), MMP1 (gene 4312)
As to the kind of experiment: BSK_BE3C_MMP1: BioMAP Diversity Plus: BE3C Assay for Matrix Metallopeptidase 1 (MMP1) Biomarker Activity (AID 2283024). To be noted: primary human bronchial epithelial cells; actives raise or lower the signal. The method in brief: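 Dose cells, wait 24 h, run MMP1 ELISA; cells are human bronchial epithelial primaries. Both increases and decreases relative to DMSO counted.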

A short description of experiment [3]: BSK_3C_Vis: BioMAP Diversity Plus: 3C Assay for Morphology Visualization (AID 2283025).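 Also: fitted both ways so gain or loss versus DMSO counts.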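 As to AC50: light microscopy image of cell morphology used as background control.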 The following applies: primary human endothelial cells (HUVEC). The method in brief: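 Endothelial cells from human umbilical vein were treated with test chemicals for 24 h and inspected by light microscopy for changes in cell conformation.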
Read-out in experiment [4]: Pselectin, SELP (gene 6403)
The experiment can be described thus: BSK_4H_Pselectin: BioMAP Diversity Plus: 4H Assay for Pselectin Biomarker Activity (AID 2283026). The following applies: primary human endothelial cells (HUVEC); actives raise or lower the signal. The method in brief: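 Human vascular endothelium from umbilical vein; P-selectin measured by ELISA at 24 h post-dose, with cytotoxicity checked by sulforhodamine B total-protein staining in parallel cultures (0.1% SRB after 10% TCA fixation, read at 560 nm).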

Experiment [5] in a line: BSK_4H_SRB: Viability Assessment in the BioMAP Diversity Plus: 4H Assay (AID 2283027).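 Also: cells exposed to compound for 24 h before staining.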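 As to AC50: curves fitted both ways versus DMSO so AC50 may be loss or gain.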 The following applies: primary human endothelial cells (HUVEC). The method in brief: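 Human umbilical vein endothelial cells were dosed with chemical and, after 24 h, fixed with 10% TCA, stained with 0.1% sulforhodamine B, and read at 560 nm to give total protein as a cytotoxicity measure. Bidirectional fitting relative to DMSO control.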

Experiment [6] can be described thus: BSK_BE3C_SRB: Viability Assessment in the BioMAP Diversity Plus: BE3C Assay (AID 2283028).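 As to AC50: fitted both ways so AC50 may mark signal gain or loss versus DMSO.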 To be noted: primary human bronchial epithelial cells. The method in brief:
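Human bronchial epithelial primary cells in confluent culture, 24 h after chemical dosing; total protein by 0.1% SRB staining after 10% TCA fixation, read at 560 nm. Bidirectional fitting versus DMSO baseline.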

Read-out in experiment [7]: Urokinase-type plasminogen activator receptor (uPAR), PLAUR (gene 5329)
As to the kind of experiment: BSK_4H_uPAR: BioMAP Diversity Plus: 4H Assay for Urokinase-type plasminogen activator receptor (uPAR) Biomarker Activity (AID 2283030). The following applies: primary human endothelial cells (HUVEC); actives raise or lower the signal. The method in brief:
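Human umbilical vein endothelial cells in the 4H system, 24 h after chemical dosing. Cell-surface uPAR measured by ELISA, fitted in both directions versus DMSO; cytotoxicity checked by SRB total protein in parallel cultures.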

Read-out in experiment [8]: Vascular endothelial growth factor receptor 2 (Homo sapiens) (UniProt P35968)
The experiment can be described thus: BSK_4H_VEGFRII: BioMAP Diversity Plus: 4H Assay for Vascular endothelial growth factor receptor 2 (VEGFR2) Biomarker Activity (AID 2283031). The following applies: primary human endothelial cells (HUVEC); actives raise or lower the signal. The method in brief:
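Primary human umbilical vein endothelial cells (4H system), 24 h exposure; cell-surface VEGFR2 measured by ELISA. Bidirectional fitting versus DMSO; cytotoxicity checked in parallel by SRB total-protein staining.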

Read-out in experiment [9]: Human Leukocyte Antigen - DR isotype (HLADR), HLA-DRA (gene 3122)
The experiment can be described thus: BSK_BE3C_HLADR: BioMAP Diversity Plus: BE3C Assay for Human Leukocyte Antigen - DR isotype (HLADR) Biomarker Activity (AID 2283032). To be noted: primary human bronchial epithelial cells; actives raise or lower the signal. The method in brief:
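Signal came from an ELISA for HLA-DR in human bronchial epithelial primary cells harvested 24 h after treatment; gain- and loss-of-signal fitting used DMSO controls as reference.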

Read-out in experiment [10]: Vascular cell adhesion molecule 1 (VCAM1), VCAM1 (gene 7412)
The experiment can be described thus: BSK_4H_VCAM1: BioMAP Diversity Plus: 4H Assay for Vascular cell adhesion molecule 1 (VCAM1) Biomarker Activity (AID 2283033).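 As to outcome: cell-surface VCAM-1 protein measured by ELISA.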 To be noted: primary human endothelial cells (HUVEC); actives raise or lower the signal. The method in brief: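 Endpoint derived from bidirectional fitting against DMSO controls of VCAM-1 ELISA signal in umbilical vein endothelial cells sampled at 24 h following treatment.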

Read-out in experiment [11]: Interferon-gamma inducible Protein 10 (IP10), CXCL10 (gene 3627)
As to the kind of experiment: BSK_BE3C_IP10: BioMAP Diversity Plus: BE3C Assay for Interferon-gamma inducible Protein 10 (IP10) Biomarker Activity (AID 2283034). To be noted: primary human bronchial epithelial cells; actives raise or lower the signal. The method in brief:
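Using primary human bronchial epithelial cultures, the assay captures IP-10 by ELISA one day (24 h) after exposure. Parallel SRB staining of total protein flags overt cytotoxicity. Fits run bidirectionally relative to DMSO.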

Read-out in experiment [12]: Monokine induced gamma interferon (MIG), CXCL9 (gene 4283)
The experiment can be described thus: BSK_BE3C_MIG: BioMAP Diversity Plus: BE3C Assay for Monokine induced gamma interferon (MIG) Biomarker Activity (AID 2283035).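 As to outcome: MIG protein measured by ELISA in BE3C cultures after 24 h of dosing.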 To be noted: primary human bronchial epithelial cells; actives raise or lower the signal. The method in brief:
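ELISA read-out of MIG in human lung bronchial epithelial primary cultures, 24 h post-dosing. Bidirectional curve fit vs DMSO baseline.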

Read-out in experiment [13]: Transforming growth factor beta 1 (TGFb1), TGFB1 (gene 7040)
As to the kind of experiment: BSK_BE3C_TGFb1: BioMAP Diversity Plus: BE3C Assay for Transforming growth factor beta 1 (TGFb1) Biomarker Activity (AID 2283036;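 as to outcome: TGF-b1 protein level measured by ELISA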). The following applies: primary human bronchial epithelial cells; actives raise or lower the signal. The method in brief:
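In this human primary bronchial epithelial system, an ELISA quantified TGF-b1 one day after dosing. Endpoint changes in either direction were fitted relative to DMSO.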

Read-out in experiment [14]: urokinase plasminogen activator (uPA), PLAU (gene 5328)
The experiment can be described thus: BSK_BE3C_uPA: BioMAP Diversity Plus: BE3C Assay for urokinase plasminogen activator (uPA) Biomarker Activity (AID 2283038).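 As to outcome: uPA protein level quantified by ELISA in cell cultures; uPA read one day after compound addition.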 To be noted: primary human bronchial epithelial cells; actives raise or lower the signal. The method in brief:
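Primary human bronchial epithelial cells, uPA measured by ELISA 24 h after dosing. Bidirectional change relative to DMSO; cytotoxicity checked in parallel cultures by sulforhodamine B total-protein staining.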

Read-out in experiment [15]: Urokinase-type plasminogen activator receptor (uPAR), PLAUR (gene 5329)
The experiment can be described thus: BSK_BE3C_uPAR: BioMAP Diversity Plus: BE3C Assay for Urokinase-type plasminogen activator receptor (uPAR) Biomarker Activity (AID 2283039).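 As to outcome: cells exposed to compound for one day before measurement.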 The following applies: primary human bronchial epithelial cells; actives raise or lower the signal. The method in brief:
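A uPAR ELISA serves as the readout, taken 24 h after treating primary human bronchial epithelial cells. Responses in either direction are fitted against DMSO, which defines baseline activity.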

Read-out in experiment [16]: Interleukin-6 (IL6), IL6 (gene 3569)
As to the kind of experiment: BSK_CASM3C_IL6: BioMAP Diversity Plus: CASM3C Assay for Interleukin-6 (IL6) Biomarker Activity for (AID 2283040). The following applies: primary human coronary artery smooth muscle cells; actives raise or lower the signal.

Read-out in experiment [17]: Tissue plasminogen activator (tPA), PLAT (gene 5327)
The experiment can be described thus: BSK_BE3C_tPA: BioMAP Diversity Plus: BE3C Assay for Tissue plasminogen activator (tPA) Biomarker Activity (AID 2283041).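 Also: tPA level quantified by ELISA one day after compound addition.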 To be noted: primary human bronchial epithelial cells; actives raise or lower the signal. The method in brief:
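Bidirectional curve fitting relative to DMSO defined activity, with tPA detected by ELISA in chemically treated human bronchial epithelial primary cells at 24 hours.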

Read-out in experiment [18]: Thrombomodulin, THBD (gene 7056)
The experiment can be described thus: BSK_3C_Thrombomodulin: BioMAP Diversity Plus: 3C Assay for Thrombomodulin Biomarker Activity (AID 2283029). The following applies: primary human endothelial cells (HUVEC); actives raise or lower the signal. The method in brief:
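Thrombomodulin ELISA, human primary HUVEC, 24 h post-dose; data fitted in both directions relative to DMSO.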

Read-out in experiment [19]: Plasminogen activator inhibitor-1 (PAI1), SERPINE1 (gene 5054)
The experiment can be described thus: BSK_BE3C_PAI1: BioMAP Diversity Plus: BE3C Assay for Plasminogen activator inhibitor-1 (PAI1) Biomarker Activity (AID 2283037). To be noted: primary human bronchial epithelial cells; actives raise or lower the signal. The method in brief: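 PAI-1 biomarker levels in treated human bronchial epithelial cells are determined by ELISA at 24 h. Both increases and decreases relative to DMSO are fitted.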

Experiment [20] concerns the target human Vitamin D Receptor (VDR), VDR (gene 7421) (UniProt P11473). As to the kind of experiment: ATG_VDR_TRANS: Attagene TRANS-FACTORIAL HepG2 Assay for human Vitamin D Receptor (VDR) (AID 2283022; active = hit-call score of the fitted dose curve at least 0.9, where 1 is the maximum). The method in brief: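 HepG2 cells were transiently transfected with GAL4-UAS reporter units and a chimeric VDR-Gal4 construct, then dosed for 24 hours. Reporter mRNA was quantified by RT-PCR, fluorescent labeling, HpaI digestion and capillary electrophoresis; gain of signal analysed vs DMSO.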

Records with an inconclusive call do not appear. Active and inactive are the calls of the source. The calls were made as follows, unless noted: active = hit-call score of the fitted dose curve at least 0.9, where 1 is the maximum; inactive = score below 0.9.

The text below walks through data of PubChem BioAssay (EPA / NIEHS).

Chain of human Vitamin D Receptor (VDR), VDR (gene 7421) (P11473 whole entry, looked up, the tested form may be a part): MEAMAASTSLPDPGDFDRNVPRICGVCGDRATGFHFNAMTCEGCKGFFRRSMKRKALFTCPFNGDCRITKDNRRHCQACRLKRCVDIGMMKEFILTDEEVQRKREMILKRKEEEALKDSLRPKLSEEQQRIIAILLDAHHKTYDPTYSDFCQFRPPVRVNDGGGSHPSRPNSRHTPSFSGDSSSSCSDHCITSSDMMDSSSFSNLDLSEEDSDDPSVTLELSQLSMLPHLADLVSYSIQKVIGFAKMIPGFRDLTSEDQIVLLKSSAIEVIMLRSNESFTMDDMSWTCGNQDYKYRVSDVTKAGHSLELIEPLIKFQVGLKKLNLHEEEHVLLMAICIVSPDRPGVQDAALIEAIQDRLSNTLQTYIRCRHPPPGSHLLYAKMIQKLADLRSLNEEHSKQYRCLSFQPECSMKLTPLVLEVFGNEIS

As to `CCCCC(CC)COC(=O)c1ccccc1C(=O)O` (stereo unspecified), the outcome in experiment [1], in experiment [2], in [3], in [4], in experiment [5] and in experiment [6] was inactive. Further, the outcome in [7], in [8], in experiment [9], in experiment [10], in [11] and in [12] was inactive. Besides, the outcome in experiment [15], in [16] and in experiment [17] was inactive. Moreover, the AC50 in [13] is 5.04 µM (active); in experiment [14], 29.9 µM (active).

With `CCOC(=O)C(C)Oc1ccc(Oc2cnc3cc(Cl)ccc3n2)cc1` (stereo unspecified), the result in [1], in experiment [2], in experiment [3], in experiment [4], in experiment [5] and in experiment [6] was inactive. Moreover, the outcome in [7], in experiment [8], in experiment [9], in [10], in [11] and in experiment [12] was inactive. In addition, the result in experiment [14], in experiment [15], in experiment [16] and in experiment [17] was inactive.

With `CCCCOC(=O)[C@@H](C)Oc1ccc(Oc2ccc(C(F)(F)F)cn2)cc1`, the result in [1], in [2], in experiment [4], in experiment [5], in experiment [6] and in experiment [18] was inactive. For the same compound, the outcome in [7], in experiment [8], in [9], in experiment [10], in experiment [11] and in experiment [12] was inactive. Moreover, the outcome in [13], in [19], in experiment [14], in experiment [15], in experiment [16] and in [17] was inactive. The AC50 in experiment [3] is 39 µM (active).

In the case of `Oc1ccc(C(c2ccc(O)cc2)C(Cl)(Cl)Cl)cc1`, the compound was called inactive in experiment [20], in experiment [13], in experiment [16] and in experiment [17]. The AC50 in [1] was 16.4 µM (active); in experiment [2], 33.1 µM (active); in experiment [3] it was 29.4 µM (active); in experiment [4] it was 20 µM (active); in experiment [5], 19.3 µM (active); in experiment [6], 30.2 µM (active). For the same compound, the AC50 in experiment [7] is 31.4 µM (active); in [9], 26.5 µM (active); in experiment [10] it was 26 µM (active); in [11], 29.3 µM (active); in experiment [12], 34.7 µM (active); in experiment [14], 36.6 µM (active). In addition, the AC50 in experiment [15] is 31.1 µM (active).

As to `CCSC(=O)N(CC(C)C)CC(C)C`, the result in [1], in experiment [2], in experiment [3], in experiment [4], in experiment [5] and in experiment [6] was inactive. Moreover, the result in experiment [18], in experiment [7], in [8], in [9], in experiment [10] and in experiment [11] was inactive. The result in [12], in experiment [13], in [14], in [15], in [16] and in experiment [17] was inactive.

Consider `O=C(Nc1ccc([N+](=O)[O-])cc1Cl)c1cc(Cl)ccc1O`, for which the half-maximal activity concentration (AC50) in experiment [1] is 0.589 µM (active); in experiment [4], 0.302 µM (active); in experiment [5], 0.516 µM (active); in experiment [6] it was 0.34 µM (active); in [7], 0.148 µM (active); in [9], 0.148 µM (active). Also, the AC50 is 0.412 µM (active) in experiment [10]; 0.302 µM (active) in experiment [11]; 0.148 µM (active) in [12]; 0.148 µM (active) in [15]; 0.308 µM (active) in experiment [16]. The result in [2], in experiment [8], in [13], in experiment [19] and in experiment [17] was inactive.

For the compound `CCOC(=O)C(C)Oc1ccc(Oc2nc3ccc(Cl)cc3o2)cc1` (stereo unspecified), the result in experiment [20], in experiment [1], in experiment [2], in experiment [3], in experiment [4] and in experiment [5] was inactive. Also, the result in [6], in [7], in experiment [8], in experiment [10], in [11] and in experiment [12] was inactive. The outcome in experiment [13], in [15], in experiment [16] and in experiment [17] was inactive. The AC50 is 20 µM (active) in experiment [9] and 24.3 µM (active) in experiment [14].
